Results as given in PMC7819943, “Rice protein-binding microarrays: a tool to detect cis-acting elements near promoter regions in rice”.
The full ranking holds about 35,000 sequences; the median of “fluorescence intensity (a.u.)” is about 10,000, and the highest 2% start at about 52,000. The full list was thinned out, with the highest values kept by preference.

These sequences were tested against T1, OsWOX13 (Oryza sativa, UniProt Q5QMM3 1-267) (assay: protein-binding microarray (RPBM); PBS, 2% BSA, 51.3 ng/ul salmon testes DNA, 50 uM zinc acetate, 200 nM TF, 25 C, 1 h; high values mean tight binding). Conditions: protein: recombinant; tags: N-terminal polyhistidine and DsRed monomer fusion (pET32a); label: CyDye5-dUTP incorporated in the synthesized complementary strand; 3' TTTTT single-stranded linker to array surface; dsDNA, one strand shown.
T1 sequence: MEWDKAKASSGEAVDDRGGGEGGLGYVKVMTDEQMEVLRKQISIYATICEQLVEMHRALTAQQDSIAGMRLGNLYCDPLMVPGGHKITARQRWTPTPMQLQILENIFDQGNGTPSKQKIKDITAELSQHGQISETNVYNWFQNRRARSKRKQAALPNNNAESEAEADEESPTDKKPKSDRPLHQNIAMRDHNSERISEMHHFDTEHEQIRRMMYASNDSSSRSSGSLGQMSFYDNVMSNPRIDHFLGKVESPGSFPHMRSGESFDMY
Summary of the method: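 Binding signal is reported as fluorescence intensity per feature (arbitrary units) from an Axon 4000B scanner. Incubation used 200 nM of each Ni–NTA-purified, N-terminally polyhistidine- and DsRed-fused transcription factor from E. coli BL21-CodonPlus on a double-stranded custom Agilent array for 1 h at 25 °C, with 50 µM zinc acetate in the buffer, followed by washing.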
With “AAGAAAATTTAAAACAATTGATTACATACTAAATTAATATCGGAGTCACCTAGTGCAG” the binding signal was 9840 fluorescence intensity (a.u.). In the case of “GGTTTGATTGGTTGGAAACAGAGGGGTTCTACTGCTGCGACGGAGTCACCTAGTGCAG”, the binding signal is reported as 55700 fluorescence intensity (a.u.). “ACGTTTAATATTTATAATTAATTTTCAAACATCCGATGTGCGGAGTCACCTAGTGCAG” was tested, and the binding signal was 19300 fluorescence intensity (a.u.). For “CGGCGTTAATTGTCCTTCGATCCATTATTACAGAAACACTCGGAGTCACCTAGTGCAG”, the binding signal was 15400 fluorescence intensity (a.u.). In the case of “ATAATAGATTTGGTCAAAATTTATCGAAAACCGATCGAAACGGAGTCACCTAGTGCAG”, the binding signal is reported as 13200 fluorescence intensity (a.u.). With “TGTTTTACCCTGATTGCGTGAAGTGAAACTATTATTCAGGCGGAGTCACCTAGTGCAG” the binding signal was 3550 fluorescence intensity (a.u.). For “CCCTAGACAGATCAGCTTTGGTGTCTTGGTGGTTGTTGTCCGGAGTCACCTAGTGCAG”, the binding signal was 5440 fluorescence intensity (a.u.). With “ATGTGGCCGATAATTGCTTTGCATGCTGATGGATGTGGCTCGGAGTCACCTAGTGCAG” the binding signal was 4180 fluorescence intensity (a.u.). In the case of “GAAATTGATTTATCCAGGGAAACTGTCGTGACAAATTTCGCGGAGTCACCTAGTGCAG”, the binding signal is reported as 49300 fluorescence intensity (a.u.). In the case of “TTGACATCATCATTGACGTGATAGATATAGTATATTAGACCGGAGTCACCTAGTGCAG”, the binding signal is reported as 17000 fluorescence intensity (a.u.). In the case of “TAAAAGATTTGTATCACAAATTAGTCGCAATTTGTATAATCGGAGTCACCTAGTGCAG”, the binding signal is reported as 9610 fluorescence intensity (a.u.). In the case of “CTGAAATGATTTTCATTTGATTCAAATGGGCCTAAGAATTCGGAGTCACCTAGTGCAG”, the binding signal is reported as 17200 fluorescence intensity (a.u.). For “TTGCAAATAATTTGGAAAGGTAATATGAGCTACAGCTGTGCGGAGTCACCTAGTGCAG”, the binding signal was 7080 fluorescence intensity (a.u.). With “GTACTAGTATTATTGATTGATACACTTGTGATGTCATGCCCGGAGTCACCTAGTGCAG” the binding signal was 30900 fluorescence intensity (a.u.). In the case of “GCAAATTAACTTAATTAATAAGTTGAGCAGCCTGTAGGCCCGGAGTCACCTAGTGCAG”, the binding signal is reported as 58200 fluorescence intensity (a.u.). “GAGTAATTTTCTACTGGTTTTAATAGTTGAAATAGCTGTTCGGAGTCACCTAGTGCAG” was tested, and the binding signal was 3780 fluorescence intensity (a.u.). “GTTCATGCAATAACGTTAATTTGGGACTAGATTAGTATCCCGGAGTCACCTAGTGCAG” was tested, and the binding signal was 7620 fluorescence intensity (a.u.). “ATATGATTAAACTCAAGTATAGTTGAGGGACGTAAATTGGCGGAGTCACCTAGTGCAG” was tested, and the binding signal was 19700 fluorescence intensity (a.u.). In the case of “AAGGAGAATTTTCTTGATTGAAATTATACATCATATTCATCGGAGTCACCTAGTGCAG”, the binding signal is reported as 29500 fluorescence intensity (a.u.). In the case of “ATAAATTAATCCAGGCGTGATCTCCCGGCGCCCGCACGCGCGGAGTCACCTAGTGCAG”, the binding signal is reported as 7300 fluorescence intensity (a.u.). In the case of “GGTCCAATCAACATGAATAACAAAACAAAGGAAATGGATTCGGAGTCACCTAGTGCAG”, the binding signal is reported as 17100 fluorescence intensity (a.u.). With “CTTATTAACATTTAATTTGGTTTCTTCCTTAATTTGTATCCGGAGTCACCTAGTGCAG” the binding signal was 12600 fluorescence intensity (a.u.). With “AATGTAATGTAACAAATTTGTCTAAAAGGATTGAACTTGGCGGAGTCACCTAGTGCAG” the binding signal was 12400 fluorescence intensity (a.u.). For “TCTGTCTGATTTGTAATCTTTTCCCTTGGCTTTGAGCGTGCGGAGTCACCTAGTGCAG”, the binding signal was 29400 fluorescence intensity (a.u.). With “GAAGGATTGAGATATGATTGATTATTATATCATATACTCTCGGAGTCACCTAGTGCAG” the binding signal was 55000 fluorescence intensity (a.u.). “TCAGTATGTGATTGATTGAAAACTGAAATGGTAGACATACCGGAGTCACCTAGTGCAG” was tested, and the binding signal was 53400 fluorescence intensity (a.u.). With “AATTCTAATATATTTGATTGTTTCAAAATAAAGTCTTTGCCGGAGTCACCTAGTGCAG” the binding signal was 14700 fluorescence intensity (a.u.). With “CAATCATTGATTGTTACTTTGTTAGTAATTGGTTAGTATACGGAGTCACCTAGTGCAG” the binding signal was 30100 fluorescence intensity (a.u.). With “GTACAATTTTCATAATTTGCATAAATCGAAAAGAAAAGTGCGGAGTCACCTAGTGCAG” the binding signal was 12400 fluorescence intensity (a.u.). “AGTAATTATTAATTATTTTCCTATCATTTGATTTATTGTTCGGAGTCACCTAGTGCAG” was tested, and the binding signal was 35700 fluorescence intensity (a.u.). In the case of “AAATGTCTTGTAGATTGATATATTACATGGAACAAAATTTCGGAGTCACCTAGTGCAG”, the binding signal is reported as 3240 fluorescence intensity (a.u.). For “GATGAAACATTTGACATGAACTAAATTTTGTTCGGCAGTTCGGAGTCACCTAGTGCAG”, the binding signal was 5180 fluorescence intensity (a.u.). With “GCTGCTCGGATTTGATTGATTGATTGATTGGCGGGTGGTCCGGAGTCACCTAGTGCAG” the binding signal was 64500 fluorescence intensity (a.u.). For “AGATCTGATTGATATTGATCCATCGCCGATCGATTGATCACGGAGTCACCTAGTGCAG”, the binding signal was 53800 fluorescence intensity (a.u.). In the case of “GCCTAATTAATCCATGATTAGCCTATGTGATGCTATAGTACGGAGTCACCTAGTGCAG”, the binding signal is reported as 52700 fluorescence intensity (a.u.). For “AATCAATCAATTAGTTAGAGATCAAGTTATTAGTGTCCAACGGAGTCACCTAGTGCAG”, the binding signal was 31100 fluorescence intensity (a.u.). For “ACATTAATGTGATTTCCCATTTCTACCCTATAGTTCAACACGGAGTCACCTAGTGCAG”, the binding signal was 12800 fluorescence intensity (a.u.). For “CTTAATTTGGCACTGCCCAAGAAAATTTTGACAAGTACTTCGGAGTCACCTAGTGCAG”, the binding signal was 9440 fluorescence intensity (a.u.). In the case of “TACCGATAATTTGTTATAGATCCCTAGACGTACATTCCTCCGGAGTCACCTAGTGCAG”, the binding signal is reported as 19900 fluorescence intensity (a.u.). In the case of “ATTGATTTGATGAAACTAATTTAATATTATAAATATTATTCGGAGTCACCTAGTGCAG”, the binding signal is reported as 26000 fluorescence intensity (a.u.). In the case of “TTATTTGCATTGATTTAATAGGGTTTACTCTTGCTTTGCACGGAGTCACCTAGTGCAG”, the binding signal is reported as 7870 fluorescence intensity (a.u.). For “GAGTTTAATTAATTAATTTCTTAAAATTGATGTCATCACACGGAGTCACCTAGTGCAG”, the binding signal was 54800 fluorescence intensity (a.u.). With “CAAATGTAATTTCGCACTATTCTTATCTAATGTTTGACATCGGAGTCACCTAGTGCAG” the binding signal was 4370 fluorescence intensity (a.u.). With “TACAAATAGACTTGAATAAATGTTTATCTATTTTGTGTTGCGGAGTCACCTAGTGCAG” the binding signal was 16800 fluorescence intensity (a.u.). For “CATTTGATTGTATTTCCATCTTATTCTTAATCTGTATAAGCGGAGTCACCTAGTGCAG”, the binding signal was 32100 fluorescence intensity (a.u.). “CCAAATTTGGTAATTTAGAATTTGAACTAGCGTGAGAAAACGGAGTCACCTAGTGCAG” was tested, and the binding signal was 19800 fluorescence intensity (a.u.).
